Laboratory results: PubChem BioAssay (NCI)
About 79,000 compounds went through this panel and 15% of them were active in at least one assay; those are over-represented in the sample as a whole. Rule as the data show it: active = growth inhibition above about 70%; inactive = the rest.

Columns and labels:
[1] = NCI Yeast Anticancer Drug Screen. Data for the rad50 strain (AID 155);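 also: 0% = growth of vehicle-only cultures of the same strain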; settings: S. cerevisiae rad50 strain growth inhibition; at 50.0 µM; hits give high values
Summary of the method: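 DNA repair mutant yeast, compound exposure, growth read-out; inhibition is taken relative to vehicle.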

[2] = NCI Yeast Anticancer Drug Screen. Data for the mec2-1 strain (AID 157); settings: S. cerevisiae mec2-1 strain, at 50.0 µM, hits give high values
Summary of the method: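 Cells of the genetically defined mec2-1 yeast strain are incubated with test compound. Inhibition of growth is calculated against vehicle-treated controls.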

[3] = NCI Yeast Anticancer Drug Screen. Data for the sgs1 mgt1 strain (AID 161);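 also: 0% = growth of cultures given vehicle only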; settings: S. cerevisiae sgs1 mgt1 strain, at 50.0 µM, hits give high values
Summary of the method: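 Test agents were incubated with a DNA-repair-mutant yeast strain. Growth was then read and compared against vehicle-treated controls.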

[4] = NCI Yeast Anticancer Drug Screen. Data for the cln2 rad14 strain (AID 165);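 also: 0% = growth equal to vehicle treated cultures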; settings: S. cerevisiae cln2 rad14 strain, at 50.0 µM, hits give high values
Summary of the method: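 The screen exposed genetically defined yeast (cln2 rad14) to test compounds and scored growth inhibition relative to vehicle-treated controls.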

[5] = NCI Yeast Anticancer Drug Screen. Data for the bub3 strain (AID 167); settings: S. cerevisiae bub3 mutant strain, at 50.0 µM, hits give high values
Summary of the method: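 In this screen, a yeast mutant lacking normal mitotic checkpoint function is challenged with compound. Relative growth versus vehicle gives the inhibition value.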

[6] = NCI Yeast Anticancer Drug Screen. Data for the mlh1 rad18 strain (AID 175); settings: S. cerevisiae mlh1 rad18 strain growth inhibition; at 50.0 µM; hits give high values
Summary of the method: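 Compound-treated yeast growth, normalised to vehicle controls. Strain bears defined DNA repair mutations.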

Measured: growth inhibition

Cc1cc(=O)[nH]c(N/N=C2/CCCCC2C)n1 (stereo unspecified)
inactive: [1] -29.4% | [2] -25% | [3] -7.05% | [4] -0.6% | [5] -24.3% | [6] -21.8%

COC(=O)C1(NC(=O)C2(N3C(=O)c4ccccc4C3=O)CCCC2)CCCC1
inactive: [1] -7.95% | [2] -0.95% | [3] -12.7% | [4] -9.45% | [5] -17.9% | [6] 1.6%

O=S(=O)(Nc1cc(C(F)(F)F)ccc1Cl)c1ccc(F)cc1
inactive: [1] -24.3% | [2] -22.4% | [3] -34.4% | [4] 7.5% | [5] -32.6% | [6] -8%

CC(=O)N1CCCCC1C/C(C)=N/O (stereo unspecified)
inactive: [1] 3.55% | [2] 11.6% | [3] -5.95% | [4] -5.6% | [5] 1.35% | [6] 3.3%

CSc1ccc2c(c1)Cc1cc(N)ccc1-2
inactive: [1] 3.9% | [2] 10.6% | [3] 12.1% | [4] 3.4% | [5] -26.7% | [6] 10.8%

CC12CC(=O)OC(C1)C(=O)c1ccccc12 (stereo unspecified)
inactive: [1] 8.9% | [2] 16.1% | [3] 2.85% | [4] 4.45% | [5] 1.7% | [6] -3.15%

Cc1c(O)ccc2c1CCCC2
inactive: [1] 7.05% | [2] 5.75% | [3] -4.8% | [4] -34.2% | [5] 6.1% | [6] 4.65%

Cc1cc(N2CCOCC2)nc2ccc(Cc3ccc4nc(N5CCOCC5)cc(C)c4c3)cc12
inactive: [1] 13.5% | [2] -10.2% | [3] -32.2% | [4] -24.2% | [5] -4.65% | [6] -4.4%

CCCCOCC(=O)NC1CCCCC1
inactive: [1] 29.9% | [2] -30.4% | [3] -39.4% | [4] -10.2% | [5] -24.1% | [6] 33.6%

Cc1c(C(C)C(=O)O)c2ccccc2n1C (stereo unspecified)
inactive: [1] 39% | [2] 12.9% | [3] 31.9% | [4] 33.1% | [5] 56.8% | [6] 45.1%

COc1ccc2nc3cc(Cl)ccc3c(NCCC3CCCN4CCCCC34)c2c1 (stereo unspecified)
inactive: [1] 33% | [2] 26.4% | [3] 14.6% | [4] 21.6% | [5] 12.4% | [6] 33%

COc1ccc(C2C(Cl)C(=O)N2n2cnc3ccccc3c2=O)cc1OC (stereo unspecified)
inactive: [1] -20.7% | [2] -0.35% | [3] 0.1% | [4] 8.9% | [5] -10.9% | [6] -21.6%

O=C1C(NS(=O)(=O)c2ccccc2)=C(n2cnc3ccccc32)C(=O)c2ccccc21
inactive: [1] 0.75% | [2] 4.4% | [3] 12.1% | [4] -1.95% | [5] 1.65% | [6] -58.8%

CC1(O)c2ccccc2-c2nc3ccccc3nc21 (stereo unspecified)
inactive: [1] 15.1% | [2] 14.4% | [3] -16.4% | [4] -11.8% | [5] -0.35% | [6] -15.4%

O=C(Nc1ccccc1SC(/C=C/NNC1=NC(c2ccccc2)C(c2ccccc2)=NN1)c1ccccc1)c1ccc(Cl)cc1Cl (stereo unspecified)
inactive: [1] -35% | [2] -7.7% | [3] -22.8% | [4] 24.8% | [5] 0.15% | [6] -13.4%

COC(=O)C(CC(=O)C=[N+]=[N-])NC(=O)C(Cl)Cl (stereo unspecified)
inactive: [1] -2.4% | [2] -8.9% | [3] -4.7% | [4] -15.9% | [5] 9.3% | [6] -8.95%

C(/C=N/NC1=NCCCCN1)=N\NC1=NCCCCN1
inactive: [1] -6.7% | [2] -13% | [3] -9.05% | [4] 4.5% | [5] -13.6% | [6] -11.2%

COc1ccc(N(C)CN(C)c2nc(N(C)C)nc(N(C)C)n2)cc1
inactive: [1] -67.8% | [2] -30.8% | [3] -43% | [4] -45.4% | [5] -60.8% | [6] -62.9%

CCCCCCCC[n+]1cccc(C#N)c1
inactive: [1] 12.7% | [2] 23.6% | [3] 21.4% | [4] 16.7% | [5] 36% | [6] 19.1%

C=C1c2ccccc2N(S(=O)(=O)c2ccc(C)cc2)C12CCCCC2
inactive: [1] 3.9% | [2] 14.6% | [3] -10.2% | [4] -3.2% | [5] -0.7% | [6] -6%

COc1ccc(NC=O)c(C(O)CCNC(C)=O)c1 (stereo unspecified)
inactive: [1] -15.4% | [2] -10.1% | [3] -19.6% | [4] 0.45% | [5] -39.1% | [6] -34.5%

Cc1cc(N)ccc1N=Nc1cc(S(=O)(=O)O)c2cccc(S(=O)(=O)O)c2c1
inactive: [1] -4.4% | [2] 22.1% | [3] -2.65% | [4] 3.95% | [5] 8.85% | [6] -4.55%

CC(=O)c1ccccc1C(C)c1ccc(C)c2ccccc12 (stereo unspecified)
inactive: [1] -1.65% | [2] 12.4% | [3] 6.75% | [4] -11.8% | [5] 2.95% | [6] 2.3%

COc1ccc(C(=O)C(c2ccc(OC)cc2)C2(O)C(=O)Nc3ccc([N+](=O)[O-])cc32)cc1 (stereo unspecified)
inactive: [1] -7.65% | [2] 1.95% | [3] 6.2% | [4] 18.5% | [5] 5.65% | [6] 1.4%

O=C(NCc1ccc(Cl)c(Cl)c1)Nc1ccccc1Cl
inactive: [1] 10.6% | [2] 24.4% | [3] 23.3% | [4] -2.7% | [5] 24.8% | [6] 17.9%

Cc1ncc(CO)c(/C=N/NC(N)=S)c1O
inactive: [1] 3.3% | [2] -13.9% | [3] 3.7% | [4] -34.9% | [5] 0.05% | [6] 13.6%

Nn1c(=S)[nH]nc(/C=C/c2ccc3c(c2)OCO3)c1=O
inactive: [1] 38.9% | [2] 20.1% | [3] 3.8% | [4] -19.1% | [5] 6.35% | [6] 15.6%

C/C(=C/C(=O)O)CC/C=C(/C)C(=O)O
inactive: [1] -0.15% | [2] -5.1% | [3] -1.25% | [4] 21.4% | [5] 22.1% | [6] 4.9%

c1ccc(-c2ccc(-c3nnc(-c4ccc(-c5ccccc5)cc4)o3)cc2)cc1
inactive: [1] -0.95% | [2] -10.4% | [3] 2.7% | [4] -35.6% | [5] -2.6% | [6] -3.1%

N=C(/C(=C/c1cccc2ccccc12)c1ccccc1)c1ccccc1
inactive: [1] 13.8% | [2] 10.2% | [3] 14.1% | [4] -7.6% | [5] -13.7% | [6] 13.6%

O=C(Nc1cccc([N+](=O)[O-])c1)C(=O)C(C(=O)c1ccccc1-c1ccccc1)C1OC(=O)c2ccccc21 (stereo unspecified)
inactive: [1] 27.9% | [2] 3.45% | [3] 17.9% | [4] -45% | [5] -6.85% | [6] 10.1%

CC(=O)C1SCC[S+]1C (stereo unspecified)
inactive: [1] -19.8% | [2] -7.6% | [3] -10.6% | [4] 13.4% | [5] -9.2% | [6] -10.8%

CNc1cccc2c1C(C)C[C@]1(C)C(=O)Nc3ccccc3[C@H]21 (stereo partly specified)
inactive: [1] -36.5% | [2] -19.7% | [3] -22.6% | [4] -31.1% | [5] -35.8% | [6] -80.3%

N/N=C1\C(=O)N(C2CCCCC2)C(=O)C1C(=O)NC1CCCCC1 (stereo unspecified)
inactive: [1] -10.9% | [2] -1.2% | [3] -15% | [4] -10.8% | [5] -20.4% | [6] -32.2%

CCCc1n[nH]c(=S)n1N1C(=S)NC(C)(C)C=C1C
inactive: [1] -1.8% | [2] -2% | [3] 18.1% | [4] -10.8% | [5] 4.1% | [6] 17.2%

O=C(c1ccccc1)C1CCCCC1
inactive: [1] 1.05% | [2] -3.65% | [3] -6.25% | [4] 6.45% | [5] 4.4% | [6] -3.7%

Cn1c(=O)c2c(ncn2CCSCC2=NS(=O)(=O)c3cc(S(N)(=O)=O)c(C(F)(F)F)cc3N2)n(C)c1=O
inactive: [1] 2.8% | [2] 1.75% | [3] -6.5% | [4] -35.6% | [5] 14.1% | [6] 4.95%

COc1ccc(-c2cc(-c3ccccc3)[nH]c(=S)c2C#N)cc1
inactive: [1] -23.8% | [2] -19.8% | [3] -55.4% | [4] -19.1% | [5] 13.3% | [6] -30.1%

COc1ccc(C(=O)CC(c2ccccc2)[C@H]2C(c3ccc(OC)cc3)=Nc3c(nc(SC)n(C)c3=O)NC2c2ccccc2)cc1 (stereo partly specified)
inactive: [1] 16.8% | [2] 7.55% | [3] 20.6% | [4] 12.7% | [5] -0.35% | [6] 19.2%

CNC(=O)OCc1c(COC(=O)NC)c2n(c1C)CSC2
inactive: [1] 4.95% | [2] -14.4% | [3] -11.3% | [4] -7.9% | [5] -5.45% | [6] 2%

CC(=O)OCC1OC(n2c(C)cc(C)c(C#N)c2=S)C(OC(C)=O)C(OC(C)=O)C1OC(C)=O (stereo unspecified)
inactive: [1] 21.2% | [2] 16.6% | [3] -5.35% | [4] -14.9% | [5] -6.05% | [6] 32.4%
